Source: PubChem BioAssay AID2108 (National Center for Advancing Translational Sciences (NCATS), 2009)
Records with an inconclusive call do not appear. The source made the active and inactive calls. Calls come from the whole dose curve; as a rule, active = well fitted curve in the direction sought with a large enough effect; inconclusive = small, poorly fitted or top-dose-only effect, or effect the other way, or another doubt; inactive = no such curve, though single readings can be large or run the other way.

What follows are molecules tested against Alpha-galactosidase A (Homo sapiens) (UniProt P06280) (assay: Confirmation of Inhibitors of Human alpha-Galactosidase Using Spleen Homogenate). Conditions: alpha-galactosidase enzyme activity; series mostly up to 56.2 µM.
Alpha-galactosidase A (Homo sapiens), sequence (P06280 32-429 limits assumed): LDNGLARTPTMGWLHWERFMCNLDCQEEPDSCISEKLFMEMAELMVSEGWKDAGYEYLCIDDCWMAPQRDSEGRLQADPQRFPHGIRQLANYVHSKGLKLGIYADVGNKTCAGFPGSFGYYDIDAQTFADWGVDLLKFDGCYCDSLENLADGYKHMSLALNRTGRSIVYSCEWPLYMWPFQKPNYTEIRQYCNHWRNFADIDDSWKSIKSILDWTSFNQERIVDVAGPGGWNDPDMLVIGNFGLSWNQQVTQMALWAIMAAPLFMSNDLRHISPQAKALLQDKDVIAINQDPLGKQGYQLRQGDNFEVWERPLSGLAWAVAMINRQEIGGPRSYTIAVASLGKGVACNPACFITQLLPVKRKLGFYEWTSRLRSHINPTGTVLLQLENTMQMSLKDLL
Method in brief: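 Human spleen homogenate (1 ug) with 1 mM 4-methylumbelliferyl-alpha-D-galactopyranoside in citrate-phosphate pH 5.0, 0.01% Tween-20, 37C 40 min; compounds 0.5 nM–58 uM final. Stopped at pH 10, fluorescence Ex 365/Em 440; AC50 from Hill fits.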

outcome, inactive:
COC(=O)c1ccc(CSc2cc(C)c3cccc(C)c3n2)o1
Cc1cccc(NC(=O)c2nc[nH]c2C(=O)N[C@@H](CCCCNC(=O)OC(C)(C)C)C(=O)OC(C)(C)C)c1
O=C(O)c1cc(NCc2ccc3c(c2)OCO3)ccc1N1CCOCC1
CC1=C(C(=O)Nc2ccccc2C)C(c2ccccn2)n2nc(SCc3ccccc3F)nc2N1 (configuration not stated)
CC(=O)NNc1nc2ccccc2s1
CCOC(=O)c1ccc(NC(=O)c2ccccc2)cc1
O=C1CC(c2ccccc2)Cc2nc(NCc3ccco3)ncc21 (configuration not stated)
OCC1NCC(O)C(O)C1O (configuration not stated)
COc1cccc(NC(=S)NCc2ccc3c(c2)cc(C)n3C)c1
Cc1ccc(S(=O)(=O)N2CCOCC2)cc1
O=S(=O)(c1ccc(O)cc1)N1CCOCC1
S=C(NCCc1ccccc1)N1CCn2cccc2C1c1ccncc1 (configuration not stated)
Cc1cc(NC(=O)C(C)(C)C)cc(-c2nc3ncccc3o2)c1O
O=C(c1ccccc1)N1CCN(C(=O)N(c2ccccc2)c2ccccc2)CC1
COc1ccc(S(=O)(=O)N2CCN(C(=O)COc3ccc4c(C)cc(=O)oc4c3)CC2)cc1
CCOC(=O)C(CC)(CCC(=O)O)c1csc(Nc2ccc(C)cc2)n1 (configuration not stated)
CCCN1CNc2c(c(=O)[nH]c(=S)n2CCc2ccc(OC)c(OC)c2)C1
CCOC(=O)c1cc2c(=O)n3cccc(C)c3nc2n(CCCOC)c1=NC(=O)c1cccnc1
Nc1ccc(Cc2ccc(N)c(O)c2)cc1O
O=C(CSc1nc(C2CC2)nc2ccccc12)Nc1cccc(O)c1
NN=C1c2cc(S(=O)(=O)NCCO)ccc2-c2ccc(S(=O)(=O)NCCO)cc21
CC(C)NCC(O)COc1cccc2[nH]ccc12 (configuration not stated)
CC(=O)N1CCN(c2ccc(NCc3ccc4c(c3)OCO4)cc2)CC1
COc1ccc(NS(=O)(=O)c2ccc(O)c(NC(=O)c3cc4c(C)nn(-c5ccc(F)cc5)c4s3)c2)cc1
O=C(c1ccccc1)N1CCN(C(=O)c2ccccc2)CC1
Cc1ccc(-c2nc(-c3cc4cc(Cl)ccc4oc3=O)sc2C)cc1
CC1CCc2nc(-c3cc4c(ccc5ccccc54)oc3=O)sc2C1 (configuration not stated)
CCC(=O)N1CCN(c2ccc(Cl)cc2NC(=O)c2ccc(N3CCCC3)c([N+](=O)[O-])c2)CC1
O=C(CC(c1ccccc1)c1cc(Br)ccc1O)NCCN1CCOCC1 (configuration not stated)
O=C(Nc1ccccc1)C1CCN(S(=O)(=O)c2ccccc2)CC1
CCN(CC)c1ccc(/C=N/NC(=O)C(O)c2ccccc2)cc1 (configuration not stated)
Cc1ccccc1Nc1c(-c2cccs2)nc2cccc(C)n12
COc1ccccc1NCC(=O)n1nc(C)cc1C
Cc1ccc(/C=N\Nc2nc3ccc(Cl)cc3[nH]2)o1
O=c1oc2ccc(Cl)cc2cc1-c1nc2c(s1)CCCC2
CN(C)CC/C=C1/c2ccccc2Sc2c(O)cc(Cl)cc21
O=C(O)Cc1sc(-c2cc3ccccc3oc2=O)nc1-c1ccc(-c2ccccc2)cc1
